Screens deposited in PubChem BioAssay by several laboratories.
PKA-R2B activ: PKA-R2B complex activation. hit rate 0.079% among 340,000. activation, % at 11.4 µM. PKA-R2B holoenzyme dissociation, Cy5-IP20 fluorescence polarization; R2B truncated from residue 108, S112A mutant; 0% DMSO only, 100% 113 µM cGMP. P22694+P31323;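 active means activation above a cutoff set at the mean over all compounds plus 3 SD, cut at about 18% in these data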;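 further: higher means more holoenzyme dissociation and a rise in polarization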
NRP1-CendR mod: NRP-1/CendR interaction modulation; hit rate 0.85% among 360,000; inhibition, % at 25 µM; O14786; AID 602438; FAM-RPARPAR peptide binding to NRP-1, fluorescence polarization;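 active means inhibition or corrected inhibition above about 18%, plus a signal ratio from 0.5 to 1.5, limit read from the data, passing the limit was not always enough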
ATG4B inh: inhibitors of human ATG4B cysteine protease; ATG4B cleavage of LC3-PLA2, NBD-HPC fluorescence, 1 h; inhibition, % at 8.33 µM; hit rate 0.51% among 340,000; AID 504462; in the data active means inhibition above about 40%
PKA-R1A act: activates the PKA-R1A holoenzyme complex. activation, % at 11.4 µM. hit rate 0.083% among 340,000. PKA-R1A dissociation, Cy5-IP20 fluorescence polarization; scaled: DMSO 0%, 113 µM cGMP 100%;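 active means percent activation above the mean of all tested compounds plus 3 SD, cut at about 19% in these data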;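 further: higher means more PKAc released from R1A so a rise in polarization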
VLA-4 inh: inhibition in a human VLA-4 binding assay; inhibition, % (about 7 µM as worked out from the volumes in the protocol); hit rate 0.2% among 330,000; P13612; VLA-4 expressing cells, ligand binding flow cytometry
Target sequence (P13612 whole entry, looked up): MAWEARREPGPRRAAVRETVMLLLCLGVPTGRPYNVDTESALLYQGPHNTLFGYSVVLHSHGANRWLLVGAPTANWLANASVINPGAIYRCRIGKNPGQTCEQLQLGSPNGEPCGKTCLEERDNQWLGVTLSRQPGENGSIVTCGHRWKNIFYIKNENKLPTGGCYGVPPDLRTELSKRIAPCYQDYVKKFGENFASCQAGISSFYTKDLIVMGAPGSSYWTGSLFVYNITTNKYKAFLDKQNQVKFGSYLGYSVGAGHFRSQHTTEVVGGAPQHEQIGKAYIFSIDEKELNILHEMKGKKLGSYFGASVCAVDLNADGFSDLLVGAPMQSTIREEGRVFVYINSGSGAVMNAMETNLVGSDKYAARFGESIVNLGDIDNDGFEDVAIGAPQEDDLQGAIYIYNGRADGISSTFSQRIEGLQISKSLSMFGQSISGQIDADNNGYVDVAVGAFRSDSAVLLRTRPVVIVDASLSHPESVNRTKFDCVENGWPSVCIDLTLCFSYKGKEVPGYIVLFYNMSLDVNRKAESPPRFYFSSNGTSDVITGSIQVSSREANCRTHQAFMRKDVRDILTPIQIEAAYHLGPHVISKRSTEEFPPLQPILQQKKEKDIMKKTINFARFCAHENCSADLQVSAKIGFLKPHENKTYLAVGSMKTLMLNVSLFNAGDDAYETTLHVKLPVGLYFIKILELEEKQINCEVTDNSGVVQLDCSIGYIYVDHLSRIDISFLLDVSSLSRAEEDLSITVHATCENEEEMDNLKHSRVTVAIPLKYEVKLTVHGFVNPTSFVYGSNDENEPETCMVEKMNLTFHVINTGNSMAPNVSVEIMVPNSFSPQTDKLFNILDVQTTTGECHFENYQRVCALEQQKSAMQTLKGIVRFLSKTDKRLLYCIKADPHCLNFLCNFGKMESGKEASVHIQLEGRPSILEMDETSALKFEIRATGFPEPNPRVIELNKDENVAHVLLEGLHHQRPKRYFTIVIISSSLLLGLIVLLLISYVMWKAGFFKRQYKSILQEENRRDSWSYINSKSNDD
ATG4B confirm: ATG4B (human) inhibition, single-dose confirmed | shares compounds with ATG4B inh | ATG4B protease fluorescent substrate cleavage assay | inhibition, % at 8.33 µM | hit rate 92% among 320 | AID 504757; in the data active means inhibition above about 39%
PLA2 ctr: inhibits human PLA2, flagging false ATG4B inhibitors; purified PLA2, NBD-C6-HPC fluorescence, 45 min; hit rate 66% among 1,600; inhibition, % at 8.33 µM; shares compounds with ATG4B inh
* = called active by the depositor; x = no result given. Shown are actives, neighbours in structure and some others; about 1.6% of the full set was active somewhere. Unless noted, no stated cut-off is given here; in the data, active means inhibition above about 50%; inactive means the rest.

SMILES | PKA-R2B activ | NRP1-CendR mod | ATG4B inh | PKA-R1A act | VLA-4 inh | PLA2 ctr | others
COC(=O)C1C(=O)C2=C(CC1C)NC(C)=C(C(=O)OC1CCCC1)C2c1ccc(N(C)C)cc1 (stereo not drawn) | -9.2 | 5.1 | -7.6 | -18.5 | 3.7 | x
O=C(Nc1cccc(S(=O)(=O)N2CCCCC2)c1)C1=NN(c2ccccc2)C(=O)CC1 | -4.4 | -5.2 | -9.2 | -8.2 | 4.6 | x
O=C(NCc1ccccc1Cl)c1cccc(NC(=O)c2ccccc2)c1 | -14.3 | 18.3* | 48.0* | 4.4 | 29.1 | 52.8*
COc1ccc(/C=C2/SC(=S)N(CCCC(=O)Nc3ccccc3C(=O)O)C2=O)cc1 | 4.8 | -24.9 | 7.0 | 10.0 | 4.8 | x
CCCCNC(=O)c1nc(C2CCN(S(=O)(=O)c3c(OC)cccc3OC)CC2)oc1-c1ccccc1 | x | 3.7 | x | x | x | x
CCCCn1c(=O)c(-c2ccccc2)c(O)c2ccccc21 | 4.6 | 5.2 | 1.6 | 7.8 | 2.9 | x
O=C1CSCC(=O)N1c1ccccc1 | 7.5 | 1.2 | 12.5 | 3.6 | 2.5 | x
Cc1ccc(S(=O)(=O)Nc2cccc3c2O[C@H](CN(C)C(=O)Nc2cccc4ccccc24)[C@H](C)CN([C@H](C)CO)C3=O)cc1 | -13.7 | 3.5 | -24.1 | -13.4 | 7.3 | x
O=c1c2ccccc2nc(SCc2cn3ccsc3n2)n1-c1ccccc1F | -7.3 | -7.4 | 65.6* | -9.4 | -9.4 | 71.9*
Nc1nc(-c2ccccc2)nn1S(=O)(=O)c1ccccc1 | 1.3 | 2.7 | -3.6 | 5.1 | 5.2 | x
C#CCOCCOCCOCCNc1nc(N2CCN(C(=O)CCCCCCCCCCNC(=O)[C@H](CCCCN)n3cc(CCO)nn3)CC2)nc(N2CCN(C(=O)CCCCCCCCCCNC(=O)[C@H](CCCCN)n3cc(C[C@@H](C)CC)nn3)CC2)n1 | x | x | 75.4* | x | 32.6 | 46.2 | ATG4B confirm=23.6
COc1c(C)cc(Br)cc1C(=O)Nc1ccc(C)cc1[N+](=O)[O-] | -5.4 | -9.7 | 42.0* | -8.7 | 19.6 | -18.6
O=C1OC(c2cccs2)=N/C1=C\c1ccc(-c2cccc(Cl)c2)o1 | -6.6 | -137.1 | 70.6* | -7.0 | -67.4 | 42.6 | ATG4B confirm=54.8*
Cc1ccccc1-c1nnc(-c2ccc(Cl)cc2)o1 | -4.2 | -5.2 | -3.4 | -7.9 | -10.3 | x
CCOc1ccc(C(=O)C2CCN(CC(=O)Nc3ccccc3N3CCOCC3)CC2)cc1 | -2.5 | 10.2 | 44.0* | 0.9 | -0.4 | 33.6 | ATG4B confirm=65.3*
CCCC#Cc1ccc2c(c1)O[C@@H](CN(C)Cc1ccc3c(c1)OCO3)[C@H](C)CN([C@@H](C)CO)S2(=O)=O | -13.3 | -12.2 | x | -8.1 | x | x
Cc1c(C(=O)Nc2ccccc2[N+](=O)[O-])csc1-c1ccccc1 | 0.9 | -5.0 | 59.2* | 0.1 | x | 47.9
Cc1ccc(S(=O)(=O)N(CC(O)CN2CCCCC2)c2ccccc2)cc1 (stereo not drawn) | -18.8 | -1.7 | 7.2 | 10.9 | 39.2 | x
CCCCCCCCN1C(=O)[C@H](CC(=O)NCc2ccc(C)o2)C[C@@]2(C(=O)OCC)CCC=C12 | x | -2.7 | x | x | x | x
CC(C)(C)c1ccc(C(=O)CC(=O)c2cc(Cl)ccc2O)cc1 | -12.6 | -6.0 | -0.5 | -6.7 | -10.1 | x
CCn1c(N2CCN(S(=O)(=O)c3ccc(Cl)cc3)CC2)nc2ccccc21 | 4.9 | -0.7 | 59.9* | 10.0 | 7.8 | 67.3*
COc1ccc(-c2ccc3c(c2)S(=O)(=O)c2cccc(C(=O)NCc4cccc(OC(F)(F)F)c4)c2C3=O)cc1OC | -12.6 | 145.7 | 70.0* | -0.8 | -7.5 | 69.7*
Cn1c(COc2ccc(Br)cc2)nnc1SC1CCc2ccccc2C1=O (stereo not drawn) | -23.5 | -11.7 | 49.5* | -0.6 | -4.5 | 62.4*
O=[N+]([O-])c1ccc(NC(=S)NCc2ccc(F)cc2)cc1 | -6.1 | 1.5 | 57.1* | -1.6 | 6.8 | 68.1*
O=C(COC(=O)c1ccc(N2CCCC2=O)cc1)Nc1ccccc1 | -0.4 | -4.7 | 6.5 | -9.7 | 6.8 | x
SMILES | PKA-R2B activ | NRP1-CendR mod | ATG4B inh | PKA-R1A act | VLA-4 inh | PLA2 ctr | others
COC(=O)CSc1nc2cc(Cl)ccc2c(=O)n1C1CCCC1 | -0.6 | -1.9 | 45.9* | -6.1 | 3.1 | 26.4 | ATG4B confirm=60.6*
O=C1N[C@@H](c2ccccc2)COC(=O)[C@@H](Cc2ccc(F)cc2)C/C=C\C[C@@H]1CC(=O)N(CCO)Cc1ccccc1 | 2.4 | 0.7 | 50.0* | -2.9 | 2.4 | 54.0*
CC(C)(C)C(=O)CSc1ncnc2sc3c(c12)CCC3 | -4.6 | -4.7 | x | 3.0 | 20.2 | 20.5
CCCn1c(=S)[nH]c2cc(C(=O)N3CCc4ccccc43)ccc2c1=O | 6.3 | -8.1 | 65.4* | 5.6 | 12.7 | 39.4
Cn1c(C(=O)N2CCc3ccccc3C2)cc2oc3ccccc3c21 | -7.4 | 0.3 | 59.3* | 2.5 | -11.1 | 63.8*
CCCn1c(C(C)Nc2nc(-c3ccc(Cl)c([N+](=O)[O-])c3)cs2)nc2ccccc21 (stereo not drawn) | -9.7 | -0.9 | -3.0 | -1.5 | 14.7 | x
COc1cccc(Cn2cc(-c3cccc(C(F)(F)F)c3)nn2)c1 | -2.6 | 0.8 | 50.0* | -4.1 | 15.1 | 68.2*
CCCCN(C(=O)C1CCCC1)C1CCS(=O)(=O)C1 (stereo not drawn) | 2.6 | 5.7 | 0.2 | 0.0 | x | x
FC(F)(F)c1cc(-c2cccs2)nc2cc(-c3ccccc3)nn12 | 2.3 | -9.4 | 2.4 | -0.5 | 2.6 | x
O=C(/C=C/c1ccccc1)NC(=S)N1CCSCC1 | -2.1 | 1.7 | -8.1 | -0.8 | 6.4 | x
CC1=C(C(=O)N(C(C)C)C(C)C)CC(CC(=O)NC(c2ccccc2)c2ccccc2)C(=O)N1CCC1=CCCCC1 (stereo not drawn) | x | -3.6 | x | x | x | x
O=C(COc1ccc(Cl)cc1)NNC(=S)NCc1ccccc1 | -4.1 | -1.8 | 3.8 | 4.5 | 0.6 | x
Cc1cccc(C)c1-n1nnnc1C1(C)CCC(=O)N1CC1CCCCC1 (stereo not drawn) | x | 2.0 | x | x | x | x
Fc1ccc(NC(=S)Nc2ccc(F)c(Cl)c2)cc1Cl | -2.0 | -2.7 | 71.7* | -6.1 | -2.2 | 76.3*
O=C(COC(=O)c1ccc(F)cc1F)NCCNC(=O)COC(=O)c1ccc(F)cc1F | -9.8 | 17.0 | -3.2 | -15.1 | 21.7 | x
Cc1ccc(Oc2cc(NC(=O)CCCn3nc([N+](=O)[O-])c(Cl)c3C)cc([N+](=O)[O-])c2)cc1 | -4.2 | -4.0 | 88.7* | -6.8 | -17.7 | 91.5*
COc1ccc(-c2sc3ccc(N4CCOCC4)cc3c2C#CCCO)cc1 | -9.0 | 9.0 | -16.3 | -1.3 | 9.0 | x
CCCCn1c(=O)c2ccccc2c2ccccc2c1=O | 6.3 | -0.1 | 63.9* | -1.2 | -16.9 | 75.0*
CCN(CC)S(=O)(=O)c1cccc(C(=O)NC(C(=O)NNC(=O)c2ccccc2F)C(C)C)c1 (stereo not drawn) | -6.3 | 2.8 | -9.4 | -7.5 | x | x
Cc1cc(C)c(NC(=O)C2C(=O)Nc3ccccc3C(=O)N2C(C)(C)C)c(C)c1 (stereo not drawn) | x | 3.9 | x | x | x | x
O=C(Nc1cccc(C(F)(F)F)c1)c1ccc2nc(-c3ccco3)c(-c3ccco3)nc2c1 | -16.2 | -56.6 | 47.4* | -15.2 | -10.8 | 8.6
CC(C(=O)Nc1ccc(C(=O)O)c(O)c1)N1C(=O)/C(=C\c2ccco2)SC1=S (stereo not drawn) | 5.1 | -137.2 | 48.2* | -9.4 | -5.8 | 11.6 | ATG4B confirm=61.7*
CCCCn1c(N)c(N(CCOC)C(=O)COC(=O)COc2cc(C)c(Cl)cc2C(C)C)c(=O)[nH]c1=O | 0.1 | -3.4 | 51.2* | -9.1 | 7.7 | 57.9*
